# Paper PMC7862700, “An all-to-all approach to the identification of sequence-specific readers for epigenetic DNA modifications on cytosine”
# Legend:
# Test in all cases: DAPPL (digital affinity profiling via proximity ligation, sequencing); 10 mM Tris-HCl pH 7.5, 50 mM NaCl, 1 mM DTT, 4% glycerol, room temperature, 30 min; GST-TFs on glutathione beads, 16-mer random dsDNA library, 0.1% formaldehyde crosslink after washing; high values mean tight binding
# FEV = biological target: T1, FEV (Homo sapiens, UniProt Q99581 1-238); settings: protein: recombinant; tags: N-terminal GST; dsDNA, one strand shown
# T1 sequence: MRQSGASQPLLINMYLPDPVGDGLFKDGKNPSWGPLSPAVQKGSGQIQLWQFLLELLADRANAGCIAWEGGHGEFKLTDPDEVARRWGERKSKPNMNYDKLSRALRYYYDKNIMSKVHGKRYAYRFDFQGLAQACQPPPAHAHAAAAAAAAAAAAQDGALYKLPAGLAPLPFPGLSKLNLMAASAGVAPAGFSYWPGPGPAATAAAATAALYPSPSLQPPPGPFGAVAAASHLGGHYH
# Procedure, shortened: (§1)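 A tag-only sample was pooled with DNA-barcoded human transcription factors that had been expressed in yeast as GST fusions and captured on glutathione beads. The pools were incubated for 30 min at room temperature with 200 nmole of a random double-stranded 16-mer DNA library in Tris/NaCl/DTT/glycerol buffer, then washed, crosslinked with 0.1% formaldehyde, proximity-ligated (BsaI/T4 ligase, 1 h, 37 °C), PCR-amplified and sequenced on an Illumina NextSeq500. Binding signal is each hexamer's read frequency for a factor divided by its frequency for the tag-only sample.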
# ETV5 = ETV5 (Homo sapiens, UniProt P41161 1-510); settings: protein: recombinant; tags: N-terminal GST; dsDNA, one strand shown
# Chain of ETV5 (P41161 whole entry): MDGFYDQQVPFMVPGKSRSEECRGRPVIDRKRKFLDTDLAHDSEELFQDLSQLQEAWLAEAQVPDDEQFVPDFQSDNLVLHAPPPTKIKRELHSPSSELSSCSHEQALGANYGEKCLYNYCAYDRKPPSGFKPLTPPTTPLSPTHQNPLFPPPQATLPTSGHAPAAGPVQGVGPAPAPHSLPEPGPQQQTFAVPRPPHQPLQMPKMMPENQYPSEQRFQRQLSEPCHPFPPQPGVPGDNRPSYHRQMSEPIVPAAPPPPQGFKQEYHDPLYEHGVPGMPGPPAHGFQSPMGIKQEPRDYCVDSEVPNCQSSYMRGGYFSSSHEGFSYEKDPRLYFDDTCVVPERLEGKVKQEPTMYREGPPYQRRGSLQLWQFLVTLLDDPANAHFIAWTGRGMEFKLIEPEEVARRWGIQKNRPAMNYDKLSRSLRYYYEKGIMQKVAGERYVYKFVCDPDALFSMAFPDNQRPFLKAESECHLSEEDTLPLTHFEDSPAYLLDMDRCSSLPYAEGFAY
# Procedure, shortened: as §1
# HSF1 = HSF1 (Homo sapiens, UniProt Q00613 1-529); settings: protein: recombinant; tags: N-terminal GST; chain copies: 3; dsDNA, one strand shown
# Chain of HSF1 (Q00613 whole entry): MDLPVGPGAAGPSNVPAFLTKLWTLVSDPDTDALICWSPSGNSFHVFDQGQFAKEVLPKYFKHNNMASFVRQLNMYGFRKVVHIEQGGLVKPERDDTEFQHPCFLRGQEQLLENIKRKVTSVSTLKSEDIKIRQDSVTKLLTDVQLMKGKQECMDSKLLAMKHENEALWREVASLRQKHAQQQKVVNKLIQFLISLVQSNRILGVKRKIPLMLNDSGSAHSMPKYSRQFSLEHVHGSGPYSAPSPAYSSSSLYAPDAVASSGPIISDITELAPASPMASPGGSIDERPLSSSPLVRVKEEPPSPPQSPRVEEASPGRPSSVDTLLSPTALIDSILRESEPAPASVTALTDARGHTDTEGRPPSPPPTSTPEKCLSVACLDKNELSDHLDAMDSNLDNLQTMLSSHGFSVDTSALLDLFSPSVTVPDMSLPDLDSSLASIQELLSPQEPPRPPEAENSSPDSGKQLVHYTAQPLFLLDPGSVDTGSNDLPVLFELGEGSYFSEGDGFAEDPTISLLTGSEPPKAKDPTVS
# Procedure, shortened: as §1
# SPIC = biological target: T2, SPIC (Homo sapiens, UniProt Q8N5J4 1-248); settings: protein: recombinant; tags: N-terminal GST; dsDNA, one strand shown
# T2 sequence: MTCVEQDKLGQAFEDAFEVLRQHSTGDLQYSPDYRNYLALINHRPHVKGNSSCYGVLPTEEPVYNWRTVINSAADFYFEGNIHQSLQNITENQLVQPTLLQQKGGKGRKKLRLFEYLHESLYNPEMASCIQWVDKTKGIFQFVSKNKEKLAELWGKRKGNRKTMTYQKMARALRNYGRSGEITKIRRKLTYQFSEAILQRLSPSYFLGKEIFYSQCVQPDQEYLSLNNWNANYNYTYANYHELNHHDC
# Procedure, shortened: as §1
# ELF4 = ELF4 (Homo sapiens, UniProt Q99607 1-663); settings: protein: recombinant; tags: N-terminal GST; dsDNA, one strand shown
# Chain of ELF4 (Q99607 whole entry): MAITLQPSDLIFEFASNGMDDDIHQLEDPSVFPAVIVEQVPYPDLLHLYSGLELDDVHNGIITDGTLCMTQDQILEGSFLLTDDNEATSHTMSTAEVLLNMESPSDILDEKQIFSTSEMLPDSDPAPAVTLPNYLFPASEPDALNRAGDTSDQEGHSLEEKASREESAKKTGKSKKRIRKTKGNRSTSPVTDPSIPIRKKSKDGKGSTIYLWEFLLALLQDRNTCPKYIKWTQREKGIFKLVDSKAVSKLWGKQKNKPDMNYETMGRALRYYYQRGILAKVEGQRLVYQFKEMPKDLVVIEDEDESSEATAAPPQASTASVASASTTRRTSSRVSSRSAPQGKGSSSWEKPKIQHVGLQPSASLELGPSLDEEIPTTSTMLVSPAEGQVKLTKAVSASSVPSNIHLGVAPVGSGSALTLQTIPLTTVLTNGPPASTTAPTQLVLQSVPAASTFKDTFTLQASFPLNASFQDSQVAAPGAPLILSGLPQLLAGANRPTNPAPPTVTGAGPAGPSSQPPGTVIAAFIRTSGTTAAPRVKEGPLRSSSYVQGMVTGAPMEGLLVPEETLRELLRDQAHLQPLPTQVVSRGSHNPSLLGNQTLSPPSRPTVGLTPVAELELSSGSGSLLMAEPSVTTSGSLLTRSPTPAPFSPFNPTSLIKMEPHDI
# Procedure, shortened: as §1
# ELK4 = biological target: T3, ELK4 (Homo sapiens, UniProt P28324-2 1-405); settings: protein: recombinant; tags: N-terminal GST; dsDNA, one strand shown
# T3 sequence: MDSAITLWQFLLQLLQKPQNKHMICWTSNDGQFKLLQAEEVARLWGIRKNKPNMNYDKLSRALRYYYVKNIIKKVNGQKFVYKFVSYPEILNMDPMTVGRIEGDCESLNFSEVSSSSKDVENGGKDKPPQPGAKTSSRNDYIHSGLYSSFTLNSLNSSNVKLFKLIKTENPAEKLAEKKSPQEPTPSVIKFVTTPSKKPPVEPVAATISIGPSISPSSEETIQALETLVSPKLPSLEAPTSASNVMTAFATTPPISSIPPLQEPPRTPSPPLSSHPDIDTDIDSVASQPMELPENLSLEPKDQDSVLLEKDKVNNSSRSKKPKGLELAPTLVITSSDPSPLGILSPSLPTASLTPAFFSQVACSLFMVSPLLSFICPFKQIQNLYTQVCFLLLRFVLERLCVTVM
# Procedure, shortened: as §1
# ETV2 = biological target: T4, ETV2 (Homo sapiens, UniProt O00321 1-342); settings: protein: recombinant; tags: N-terminal GST; dsDNA, one strand shown
# T4 sequence: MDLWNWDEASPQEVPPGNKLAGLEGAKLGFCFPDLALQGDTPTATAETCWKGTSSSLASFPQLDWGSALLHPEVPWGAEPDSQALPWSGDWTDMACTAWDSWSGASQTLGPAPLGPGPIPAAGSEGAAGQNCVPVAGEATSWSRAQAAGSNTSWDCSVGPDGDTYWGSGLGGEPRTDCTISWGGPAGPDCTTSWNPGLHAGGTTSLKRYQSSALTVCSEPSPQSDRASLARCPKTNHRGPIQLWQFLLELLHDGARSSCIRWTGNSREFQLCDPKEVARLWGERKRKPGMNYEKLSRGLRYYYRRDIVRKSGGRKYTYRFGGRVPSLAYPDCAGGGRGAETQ
# Procedure, shortened: as §1
# ELF3 = biological target: T5, ELF3 (Homo sapiens, UniProt P78545 1-371); settings: protein: recombinant; tags: N-terminal GST; dsDNA, one strand shown
# T5 sequence: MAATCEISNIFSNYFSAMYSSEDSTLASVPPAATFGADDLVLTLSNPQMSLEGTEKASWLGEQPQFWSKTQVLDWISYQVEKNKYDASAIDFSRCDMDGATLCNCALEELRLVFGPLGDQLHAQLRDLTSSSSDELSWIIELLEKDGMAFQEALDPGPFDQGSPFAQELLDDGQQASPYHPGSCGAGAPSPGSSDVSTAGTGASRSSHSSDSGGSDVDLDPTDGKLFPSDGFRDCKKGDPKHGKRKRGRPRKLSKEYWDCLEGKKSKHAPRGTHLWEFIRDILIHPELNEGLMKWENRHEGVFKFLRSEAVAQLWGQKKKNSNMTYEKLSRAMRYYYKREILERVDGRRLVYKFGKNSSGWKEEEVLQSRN
# Procedure, shortened: as §1
# CRX = CRX (Homo sapiens, UniProt O43186 1-299); settings: protein: recombinant; tags: N-terminal GST; dsDNA, one strand shown
# Chain of CRX (O43186 whole entry): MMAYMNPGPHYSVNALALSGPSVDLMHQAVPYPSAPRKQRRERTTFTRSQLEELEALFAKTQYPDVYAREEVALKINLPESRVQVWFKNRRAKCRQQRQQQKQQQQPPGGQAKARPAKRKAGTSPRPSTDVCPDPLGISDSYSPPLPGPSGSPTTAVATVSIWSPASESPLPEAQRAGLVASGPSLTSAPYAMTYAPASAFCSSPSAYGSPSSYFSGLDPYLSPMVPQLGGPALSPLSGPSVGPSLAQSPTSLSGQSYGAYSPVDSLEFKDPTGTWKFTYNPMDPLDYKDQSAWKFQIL
# Procedure, shortened: as §1
# ETV1 = ETV1 (Homo sapiens, UniProt P50549 1-477); settings: protein: recombinant; tags: N-terminal GST; dsDNA, one strand shown
# Chain of ETV1 (P50549 whole entry): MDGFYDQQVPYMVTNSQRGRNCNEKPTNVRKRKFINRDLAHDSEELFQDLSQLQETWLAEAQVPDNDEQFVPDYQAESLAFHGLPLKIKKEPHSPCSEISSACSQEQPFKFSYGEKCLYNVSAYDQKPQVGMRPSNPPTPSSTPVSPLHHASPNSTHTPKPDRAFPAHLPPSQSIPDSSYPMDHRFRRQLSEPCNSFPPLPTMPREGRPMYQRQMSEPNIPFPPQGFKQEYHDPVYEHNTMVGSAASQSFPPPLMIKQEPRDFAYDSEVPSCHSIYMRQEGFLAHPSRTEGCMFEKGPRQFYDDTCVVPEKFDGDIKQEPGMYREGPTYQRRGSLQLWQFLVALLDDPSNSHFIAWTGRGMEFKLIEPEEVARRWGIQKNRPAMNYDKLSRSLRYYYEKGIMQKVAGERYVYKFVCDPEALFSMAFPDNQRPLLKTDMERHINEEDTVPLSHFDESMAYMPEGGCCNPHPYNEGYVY
# Procedure, shortened: as §1
# ERF = biological target: T6, ERF (Homo sapiens, UniProt P50548 1-548); settings: protein: recombinant; tags: N-terminal GST; dsDNA, one strand shown
# T6 sequence: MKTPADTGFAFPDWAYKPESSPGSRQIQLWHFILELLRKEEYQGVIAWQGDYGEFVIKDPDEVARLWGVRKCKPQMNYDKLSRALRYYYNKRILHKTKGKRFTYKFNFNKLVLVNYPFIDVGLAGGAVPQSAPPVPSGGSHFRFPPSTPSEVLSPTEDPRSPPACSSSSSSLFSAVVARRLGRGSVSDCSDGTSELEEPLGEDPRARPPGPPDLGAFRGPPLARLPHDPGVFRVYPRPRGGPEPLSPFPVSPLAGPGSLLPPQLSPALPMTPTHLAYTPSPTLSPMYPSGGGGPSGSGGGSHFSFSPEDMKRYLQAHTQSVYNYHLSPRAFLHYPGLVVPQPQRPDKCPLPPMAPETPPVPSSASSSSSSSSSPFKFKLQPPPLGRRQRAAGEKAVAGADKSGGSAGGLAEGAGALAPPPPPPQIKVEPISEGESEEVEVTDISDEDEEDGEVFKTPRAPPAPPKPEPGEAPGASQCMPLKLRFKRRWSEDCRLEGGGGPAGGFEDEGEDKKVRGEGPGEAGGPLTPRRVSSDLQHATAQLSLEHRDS
# Procedure, shortened: as §1
# ETV3L = biological target: T7, ETV3L (Homo sapiens, UniProt Q6ZN32 1-361); settings: protein: recombinant; tags: N-terminal GST; dsDNA, one strand shown
# T7 sequence: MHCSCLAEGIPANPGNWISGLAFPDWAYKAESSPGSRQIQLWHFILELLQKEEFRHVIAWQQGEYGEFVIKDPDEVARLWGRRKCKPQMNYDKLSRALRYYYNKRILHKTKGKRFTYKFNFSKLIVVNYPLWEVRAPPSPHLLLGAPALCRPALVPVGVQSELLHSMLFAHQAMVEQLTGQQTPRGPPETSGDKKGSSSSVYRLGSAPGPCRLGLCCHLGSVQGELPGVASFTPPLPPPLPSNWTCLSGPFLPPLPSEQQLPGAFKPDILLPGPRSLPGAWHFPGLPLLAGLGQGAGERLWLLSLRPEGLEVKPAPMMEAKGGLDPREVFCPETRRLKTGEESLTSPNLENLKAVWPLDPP
# Procedure, shortened: as §1
# ETS2 = biological target: T8, ETS2 (Homo sapiens, UniProt P15036 1-469); settings: protein: recombinant; tags: N-terminal GST; dsDNA, one strand shown
# T8 sequence: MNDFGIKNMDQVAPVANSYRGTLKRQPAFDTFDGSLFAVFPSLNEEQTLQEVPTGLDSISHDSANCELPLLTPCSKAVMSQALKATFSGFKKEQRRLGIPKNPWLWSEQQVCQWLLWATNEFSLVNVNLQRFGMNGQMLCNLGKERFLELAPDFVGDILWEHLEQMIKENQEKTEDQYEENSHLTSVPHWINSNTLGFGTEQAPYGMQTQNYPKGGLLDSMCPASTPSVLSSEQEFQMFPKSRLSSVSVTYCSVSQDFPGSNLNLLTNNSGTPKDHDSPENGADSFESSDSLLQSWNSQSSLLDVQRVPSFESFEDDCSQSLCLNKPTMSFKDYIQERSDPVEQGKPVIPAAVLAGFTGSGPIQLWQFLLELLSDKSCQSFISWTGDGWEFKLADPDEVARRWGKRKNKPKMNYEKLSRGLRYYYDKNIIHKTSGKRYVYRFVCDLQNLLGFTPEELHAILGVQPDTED
# Procedure, shortened: as §1
# SPDEF = biological target: T9, SPDEF (Homo sapiens, UniProt O95238 1-335); settings: protein: recombinant; tags: N-terminal GST; dsDNA, one strand shown
# T9 sequence: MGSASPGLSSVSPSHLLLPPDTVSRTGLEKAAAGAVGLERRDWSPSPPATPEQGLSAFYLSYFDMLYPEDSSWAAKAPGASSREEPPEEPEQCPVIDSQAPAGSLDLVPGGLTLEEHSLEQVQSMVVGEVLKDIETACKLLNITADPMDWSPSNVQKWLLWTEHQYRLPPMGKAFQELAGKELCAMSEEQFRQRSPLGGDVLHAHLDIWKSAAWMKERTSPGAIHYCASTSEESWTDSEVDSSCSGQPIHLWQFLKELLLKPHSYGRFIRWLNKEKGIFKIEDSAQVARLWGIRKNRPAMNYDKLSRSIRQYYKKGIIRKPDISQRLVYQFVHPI
# Procedure, shortened: as §1
# ETV7 = biological target: T10, ETV7 (Homo sapiens, UniProt Q9Y603 1-341); settings: protein: recombinant; tags: N-terminal GST; dsDNA, one strand shown
# T10 sequence: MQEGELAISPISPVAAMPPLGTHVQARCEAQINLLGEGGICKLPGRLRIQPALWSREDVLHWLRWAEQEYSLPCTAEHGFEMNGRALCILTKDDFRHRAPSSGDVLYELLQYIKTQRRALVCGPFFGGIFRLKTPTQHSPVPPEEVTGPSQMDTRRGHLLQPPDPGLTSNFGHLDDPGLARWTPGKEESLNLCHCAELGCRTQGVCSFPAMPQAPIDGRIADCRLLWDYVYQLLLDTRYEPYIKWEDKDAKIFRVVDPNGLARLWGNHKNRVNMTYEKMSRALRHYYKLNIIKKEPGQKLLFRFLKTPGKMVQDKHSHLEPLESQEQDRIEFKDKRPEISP
# Procedure, shortened: as §1
# ELF5 = biological target: T11, ELF5 (Homo sapiens, UniProt Q9UKW6-2 1-255); settings: protein: recombinant; tags: N-terminal GST; dsDNA, one strand shown
# T11 sequence: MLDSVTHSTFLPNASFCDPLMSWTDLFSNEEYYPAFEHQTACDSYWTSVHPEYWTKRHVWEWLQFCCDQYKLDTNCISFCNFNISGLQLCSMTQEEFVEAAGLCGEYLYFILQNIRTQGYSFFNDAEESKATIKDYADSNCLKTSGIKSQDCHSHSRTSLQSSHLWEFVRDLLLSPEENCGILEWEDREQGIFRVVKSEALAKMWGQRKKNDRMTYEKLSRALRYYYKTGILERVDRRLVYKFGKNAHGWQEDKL
# Procedure, shortened: as §1
# ETV3 = biological target: T12, ETV3 (Homo sapiens, UniProt P41162-2 1-143); settings: protein: recombinant; tags: N-terminal GST; dsDNA, one strand shown
# T12 sequence: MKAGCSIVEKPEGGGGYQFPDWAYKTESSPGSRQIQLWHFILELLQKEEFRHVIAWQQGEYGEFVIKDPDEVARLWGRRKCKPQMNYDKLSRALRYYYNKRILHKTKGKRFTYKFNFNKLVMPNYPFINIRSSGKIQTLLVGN
# Procedure, shortened: as §1
# ETV6 = ETV6 (Homo sapiens, UniProt P41212 1-452); settings: protein: recombinant; tags: N-terminal GST; dsDNA, one strand shown
# Chain of ETV6 (P41212 whole entry): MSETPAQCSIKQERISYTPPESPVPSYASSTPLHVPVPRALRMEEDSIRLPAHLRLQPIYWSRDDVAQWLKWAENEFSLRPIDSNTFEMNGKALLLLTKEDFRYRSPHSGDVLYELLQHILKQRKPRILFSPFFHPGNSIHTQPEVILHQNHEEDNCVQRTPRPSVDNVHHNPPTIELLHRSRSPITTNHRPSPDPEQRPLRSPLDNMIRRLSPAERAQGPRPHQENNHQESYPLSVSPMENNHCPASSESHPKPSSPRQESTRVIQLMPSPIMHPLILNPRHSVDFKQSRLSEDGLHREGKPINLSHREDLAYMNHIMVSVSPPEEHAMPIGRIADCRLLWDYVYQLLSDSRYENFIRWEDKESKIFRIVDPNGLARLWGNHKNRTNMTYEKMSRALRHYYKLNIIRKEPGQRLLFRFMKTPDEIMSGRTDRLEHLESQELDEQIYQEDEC
# Procedure, shortened: as §1
sequence,measurement,setting,value
TCATCA,binding signal,FEV,"1.12 fold enrichment (6-mer frequency, TF over GST control)"
same,binding signal,ETV5,"1.09 fold enrichment (6-mer frequency, TF over GST control)"
same,binding signal,HSF1,"1.06 fold enrichment (6-mer frequency, TF over GST control)"
same,binding signal,SPIC,"1.16 fold enrichment (6-mer frequency, TF over GST control)"
same,binding signal,ELF4,"1.18 fold enrichment (6-mer frequency, TF over GST control)"
same,binding signal,ELK4,"1.26 fold enrichment (6-mer frequency, TF over GST control)"
same,binding signal,ETV2,"1.07 fold enrichment (6-mer frequency, TF over GST control)"
same,binding signal,ELF3,"1.07 fold enrichment (6-mer frequency, TF over GST control)"
same,binding signal,CRX,"1.07 fold enrichment (6-mer frequency, TF over GST control)"
same,binding signal,ETV1,"1.06 fold enrichment (6-mer frequency, TF over GST control)"
same,binding signal,ERF,"1.23 fold enrichment (6-mer frequency, TF over GST control)"
same,binding signal,ETV3L,"1.18 fold enrichment (6-mer frequency, TF over GST control)"
same,binding signal,ETS2,"1.15 fold enrichment (6-mer frequency, TF over GST control)"
same,binding signal,SPDEF,"1.12 fold enrichment (6-mer frequency, TF over GST control)"
same,binding signal,ETV7,"1.15 fold enrichment (6-mer frequency, TF over GST control)"
same,binding signal,ELF5,"1.16 fold enrichment (6-mer frequency, TF over GST control)"
same,binding signal,ETV3,"1.22 fold enrichment (6-mer frequency, TF over GST control)"
same,binding signal,ETV6,"1.08 fold enrichment (6-mer frequency, TF over GST control)"
